# Test results taken from publication PMC7819943, “Rice protein-binding microarrays: a tool to detect cis-acting elements near promoter regions in rice”.
# The full ranking holds about 68,000 sequences; the median of “fluorescence intensity (a.u.)” is about 9,100, and the highest 2% start at about 16,000. The sample as a whole holds a higher share of the highest values than the screen did.
# Target: OsWRKY34 (Oryza sativa, UniProt Q0JBA9 1-250)
# Assay: protein-binding microarray (RPBM); PBS, 2% BSA, 51.3 ng/ul salmon testes DNA, 50 uM zinc acetate, 200 nM TF, 25 C, 1 h; high values mean tight binding
# Conditions: protein: recombinant; tags: N-terminal polyhistidine and DsRed monomer fusion (pET32a); label: CyDye5-dUTP incorporated in the synthesized complementary strand; 3' TTTTT single-stranded linker to array surface; dsDNA, one strand shown
# In short: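 Binding signal is defined as the fluorescence intensity of each feature in arbitrary units, read on an Axon 4000B scanner. Transcription factors with N-terminal polyhistidine and DsRed fusions came from E. coli BL21-CodonPlus and were purified on Ni–NTA. They were incubated at 200 nM for 1 h at 25 °C on a custom Agilent array that had been made double-stranded with Cy5-dUTP, with 50 µM zinc acetate present, and the array was washed.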
# Sequence of OsWRKY34 (Q0JBA9 entry or part of it): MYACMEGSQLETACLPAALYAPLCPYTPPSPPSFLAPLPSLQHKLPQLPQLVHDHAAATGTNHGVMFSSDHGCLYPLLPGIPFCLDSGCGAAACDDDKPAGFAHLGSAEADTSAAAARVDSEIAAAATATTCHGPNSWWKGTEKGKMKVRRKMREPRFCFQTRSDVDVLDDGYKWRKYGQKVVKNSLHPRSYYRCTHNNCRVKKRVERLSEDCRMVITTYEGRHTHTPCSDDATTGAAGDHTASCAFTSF
row,Sequence,binding signal
1,GTCCAGATACTAAGGTGTATGGTATTATCGGAAAACCTGTCGGAGTCACCTAGTGCAG,24300 fluorescence intensity (a.u.)
2,CGCCGGTTGCTTCCATATACTCTGCTCCTTTTTTTTCTATCGGAGTCACCTAGTGCAG,9240 fluorescence intensity (a.u.)
3,CACGCTGCACTGCACCGCTTTACGCCATCTCGCCAATTTTCGGAGTCACCTAGTGCAG,10300 fluorescence intensity (a.u.)
4,GTTGTGGGTTTTCGTATTTAATGTTTGACTGTCTATTTTACGGAGTCACCTAGTGCAG,17300 fluorescence intensity (a.u.)
5,AGCTGGATTACCCTTTATACATTTTACTTTAATCTCTTTGCGGAGTCACCTAGTGCAG,10900 fluorescence intensity (a.u.)
6,TTTCTTTCCTGTTTTAGGAGGGTTTTCCACGTTAAATCTTCGGAGTCACCTAGTGCAG,8290 fluorescence intensity (a.u.)
7,TTTTGCTACAGTGCTCGGATATATCTGGGACGTCCATTTTCGGAGTCACCTAGTGCAG,10200 fluorescence intensity (a.u.)
8,TTCTCCGCGCTGCAGTCCTCGCCACAACTCGTCGGCCGAACGGAGTCACCTAGTGCAG,11600 fluorescence intensity (a.u.)
9,CTGGACGCGGTCCTGCACGACACATGCATCATCTCCTCAACGGAGTCACCTAGTGCAG,8570 fluorescence intensity (a.u.)
10,GGCCTTGTTCGGTTGGTCCGGGAATGACTGGGGTTGGGCTCGGAGTCACCTAGTGCAG,9210 fluorescence intensity (a.u.)
11,TTTCGGCCCACATTCCTATCCGTTTTTGCTCGGGTGGGCTCGGAGTCACCTAGTGCAG,10900 fluorescence intensity (a.u.)
12,TTCTTCTTGGTGGTGGTGGGGCCTGGAAACTATGTGACTTCGGAGTCACCTAGTGCAG,18200 fluorescence intensity (a.u.)
13,ACTTGTATTCTTCCTCGTCTTCCTCTTCTGTATTTCTGGTCGGAGTCACCTAGTGCAG,8140 fluorescence intensity (a.u.)
14,TGTCACAGTGTTTTGTTTGTGTTTTTGACCTTGCTTTCCTCGGAGTCACCTAGTGCAG,16800 fluorescence intensity (a.u.)
15,CCTACCTCCTACTCCTTATCCTCCACTTCGTCGCATTACACGGAGTCACCTAGTGCAG,8750 fluorescence intensity (a.u.)
16,GGTGGGCCGGGCTTTGCTTTTGCTTTAAACATTTGCGTGGCGGAGTCACCTAGTGCAG,8680 fluorescence intensity (a.u.)
17,GTTTCATAATCCTGTGTTCTTTTTGTTTACTATGGTTTTGCGGAGTCACCTAGTGCAG,11000 fluorescence intensity (a.u.)
18,ATGGTGGGCTTGTATTGTCCTGCAGTCCTGCTTGTTTTACCGGAGTCACCTAGTGCAG,10700 fluorescence intensity (a.u.)
19,TAGTCCACCTTTTATTACCCAAGTTTCAATTTGGACCACCCGGAGTCACCTAGTGCAG,9740 fluorescence intensity (a.u.)
20,GGTCAAATTCTCATTTTGCAATATCCCACAGCTAATTACACGGAGTCACCTAGTGCAG,9540 fluorescence intensity (a.u.)
21,GTGTATTTATGGTTTTTTTTTCAACGTTTGACCATCCGTTCGGAGTCACCTAGTGCAG,12300 fluorescence intensity (a.u.)
22,GTGGCAATGCAAACTCGTCTTGGAACCCACTGCTTTGCCTCGGAGTCACCTAGTGCAG,8192 fluorescence intensity (a.u.)
23,TTGGTTAGTTGCCACTCTCTCTCGCCGTGACCCTTTTTTACGGAGTCACCTAGTGCAG,20600 fluorescence intensity (a.u.)

row,Sequence,binding signal
1,CTTTTCCCCGCGGCCATCCCCGTCGCCCCACCGCCGCCGCCGGAGTCACCTAGTGCAG,11200 fluorescence intensity (a.u.)
2,GCTCTCATGGCCTCACACACCGCGCCATTGCCATCGTTTCCGGAGTCACCTAGTGCAG,17000 fluorescence intensity (a.u.)
3,TAACGATTTTTTTTTTGGGAGGGTGGGGATTTTTTTTTTCCGGAGTCACCTAGTGCAG,24100 fluorescence intensity (a.u.)
4,GTAGGCTTTTGTTTCGGGTGGGATAATATCTTGGGGAAAGCGGAGTCACCTAGTGCAG,20700 fluorescence intensity (a.u.)
5,CTGATCTTAACTCCGTGTTTTTCCGCGTTCTCTTTCGTTCCGGAGTCACCTAGTGCAG,19600 fluorescence intensity (a.u.)
6,AGAGGAGAGGAGGGTTCAGATGTGGTGGGTCTATATAGCGCGGAGTCACCTAGTGCAG,9610 fluorescence intensity (a.u.)
7,CTGAGAATTTAGGACCTGATCACTTTTATGACATTTTCAACGGAGTCACCTAGTGCAG,8610 fluorescence intensity (a.u.)
8,AGATGACTCCGTTGACTTTTAAACACATGTTTGATAATTCCGGAGTCACCTAGTGCAG,16200 fluorescence intensity (a.u.)
9,GGTGGTTCTTGCTTCACACAATCTGGCGCGCTTCAGAACACGGAGTCACCTAGTGCAG,13300 fluorescence intensity (a.u.)
10,GCCATCTCGCCTAAATAAAACCGCGCTACCCATCGACCGACGGAGTCACCTAGTGCAG,9280 fluorescence intensity (a.u.)
11,CCCACCTCCACCTCCGCCGGCCGGTACGTTTATCCACTGACGGAGTCACCTAGTGCAG,9030 fluorescence intensity (a.u.)
12,CACCTGCCTCCTCCTACCACCAGCCGCCGCCGACGACTAACGGAGTCACCTAGTGCAG,8550 fluorescence intensity (a.u.)
13,GACTTTTTAGCACATGTTTGACCGTTCGTCTTATTCAAAACGGAGTCACCTAGTGCAG,10800 fluorescence intensity (a.u.)
14,ACTATTTGGATATCCCATTCCAACGCCATTGCCCTCTGTTCGGAGTCACCTAGTGCAG,8280 fluorescence intensity (a.u.)
15,TTCAAATTGTTGCTGCTCTGTGCTAGCCTTTTCATATTGACGGAGTCACCTAGTGCAG,9110 fluorescence intensity (a.u.)
16,TCCCCTGTTCTCGTACACAAATTCGCAGCGATCTAATAGTCGGAGTCACCTAGTGCAG,8480 fluorescence intensity (a.u.)
17,CATCTGTTTCTGAATATTTGACGCCGTTGACTTTTTAAAACGGAGTCACCTAGTGCAG,19600 fluorescence intensity (a.u.)
18,GGGGTGGCGGTGGCGGTGGTGGTGGTGGTGGTGGTGGAGTCGGAGTCACCTAGTGCAG,41600 fluorescence intensity (a.u.)
19,TTATGCATCGATATATACCACATGTCAACCGATGAATTCACGGAGTCACCTAGTGCAG,9490 fluorescence intensity (a.u.)
20,GGGTTATTCTTTGCATGATATTTGACGTTTTTTCTCGCTGCGGAGTCACCTAGTGCAG,9920 fluorescence intensity (a.u.)
21,TCTGGGTATCCTCTGTTATGTCATCTTCACCTCCATTTGGCGGAGTCACCTAGTGCAG,8690 fluorescence intensity (a.u.)
22,TTTTCTCACATGTTTGACCATTCGTCTTATTCAAAAATTTCGGAGTCACCTAGTGCAG,9990 fluorescence intensity (a.u.)
23,GCCTCTGCCAGCCGACGGCCGTTCGGCCCTCCGCGCACGCCGGAGTCACCTAGTGCAG,8320 fluorescence intensity (a.u.)
